{
  "source": "PubChem BioAssay (EPA / NIEHS)",
  "note": "Calls of active or inactive are those of the source. Rule for the calls: active = hit-call score of the fitted dose curve at least 0.9, where 1 is the maximum; inactive = score below 0.9.",
  "data": [
    {"assay": "CEETOX_H295R_ANDR: CeeTox H295R High-throughput Steroidogenesis Assay for Androstenedione (ANDR) (AID 2283436);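 note: human H295R adrenal cells exposed for 48 h with androstenedione measured in medium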", "settings": "actives raise or lower the signal", "outline": "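Steroidogenesis in H295R adrenal cells after 48 h dosing; androstenedione quantified by LC-MS/MS, with DMSO as negative control and baseline for bidirectional curve fitting.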", "values": [
      {"smiles": "CCC(C)c1cc([N+](=O)[O-])cc([N+](=O)[O-])c1OC(=O)OC(C)C", "note": "(configuration not stated)", "outcome": "inactive"},
      {"smiles": "OCc1cccc(Oc2ccccc2)c1", "AC50": "50 µM (active)"},
      {"smiles": "CCOC(=O)[C@@H](C)Oc1ccc(Oc2nc3ccc(Cl)cc3o2)cc1", "outcome": "inactive"},
      {"smiles": "Nc1ccc(N)c2c1C(=O)c1ccccc1C2=O", "outcome": "inactive"},
      {"smiles": "BrCc1cccc(Oc2ccccc2)c1", "AC50": "38.2 µM (active)"}
    ]},
    {"assay": "CEETOX_H295R_CORTIC: CeeTox H295R High-throughput Steroidogenesis Assay for Corticosterone (CORTIC) (AID 2283437);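 note: corticosterone secreted into medium quantified by mass spectrometry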;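 for AC50: human H295R adrenal cells prestimulated with forskolin before chemical exposure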", "settings": "actives raise or lower the signal", "outline": "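Steps: seed H295R, adhere overnight; 10 uM forskolin 48 h; replace with chemical (0.1% DMSO) 48 h; extract medium with MTBE; quantify corticosterone by HPLC-MS/MS; score bidirectionally vs DMSO.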", "values": [
      {"smiles": "CCC(C)c1cc([N+](=O)[O-])cc([N+](=O)[O-])c1OC(=O)OC(C)C", "note": "(configuration not stated)", "outcome": "inactive"},
      {"smiles": "CC(CN=Cc1ccccc1O)N=Cc1ccccc1O", "note": "(configuration not stated)", "outcome": "inactive"},
      {"smiles": "COCCc1ccc(OCC(O)CNC(C)C)cc1", "note": "(configuration not stated)", "outcome": "inactive"},
      {"smiles": "CC1(C)C(=O)N(Cl)C(=O)N1Br", "outcome": "inactive"},
      {"smiles": "COc1ccc(N=Nc2cc(C)c(N=Nc3ccc(S(=O)(=O)O)cc3)cc2OC)cc1", "outcome": "inactive"},
      {"smiles": "CC(C)Nc1nc(N)nc(Cl)n1", "outcome": "inactive"},
      {"smiles": "CCOC(=O)[C@@H](C)Oc1ccc(Oc2nc3ccc(Cl)cc3o2)cc1", "outcome": "inactive"},
      {"smiles": "CCc1cc(C(C)(C)C)c(O)c(C(C)(C)C)c1", "outcome": "inactive"},
      {"smiles": "C=C1CC[C@H](O)C/C1=C/C=C1\\CCC[C@]2(C)[C@@H]([C@H](C)/C=C/[C@H](C)C(C)C)CC[C@@H]12", "outcome": "inactive"},
      {"smiles": "Nc1ccc(N)c2c1C(=O)c1ccccc1C2=O", "outcome": "inactive"},
      {"smiles": "COc1ccc(CCN2CCC(Nc3nc4ccccc4n3Cc3ccc(F)cc3)CC2)cc1", "AC50": "1.48 µM (active)"},
      {"smiles": "CCCCCCCCN1CCCC1=O", "outcome": "inactive"},
      {"smiles": "Cc1cc(=O)oc2cc(N(C)C)ccc12", "outcome": "inactive"},
      {"smiles": "BrCc1cccc(Oc2ccccc2)c1", "AC50": "32.7 µM (active)"},
      {"smiles": "CC(C)(C)CC(C)(C)c1ccc(OCCOCC[N+](C)(C)Cc2ccccc2)cc1", "outcome": "inactive"},
      {"smiles": "CC=Cc1ccc(OCC)c(O)c1", "outcome": "inactive"}
    ]},
    {"assay": "CEETOX_H295R_CORTISOL: CeeTox H295R High-throughput Steroidogenesis Assay for Cortisol (AID 2283438);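 note: cortisol secreted into medium quantified by LC-MS/MS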", "settings": "actives raise or lower the signal", "outline": "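Cortisol synthesis by H295R cells is measured 48 h after chemical dosing, following a 48 h stimulation with 10 uM forskolin. Hormone is extracted and quantified by HPLC-MS/MS, and activity is fitted bidirectionally against the DMSO control.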", "values": [
      {"smiles": "CCC(C)c1cc([N+](=O)[O-])cc([N+](=O)[O-])c1OC(=O)OC(C)C", "note": "(configuration not stated)", "outcome": "inactive"},
      {"smiles": "CC(CN=Cc1ccccc1O)N=Cc1ccccc1O", "note": "(configuration not stated)", "AC50": "4.06 µM (active)"},
      {"smiles": "COCCc1ccc(OCC(O)CNC(C)C)cc1", "note": "(configuration not stated)", "outcome": "inactive"},
      {"smiles": "CC1(C)C(=O)N(Cl)C(=O)N1Br", "outcome": "inactive"},
      {"smiles": "COc1ccc(N=Nc2cc(C)c(N=Nc3ccc(S(=O)(=O)O)cc3)cc2OC)cc1", "outcome": "inactive"},
      {"smiles": "CC(C)Nc1nc(N)nc(Cl)n1", "outcome": "inactive"},
      {"smiles": "CCOC(=O)[C@@H](C)Oc1ccc(Oc2nc3ccc(Cl)cc3o2)cc1", "outcome": "inactive"},
      {"smiles": "CCc1cc(C(C)(C)C)c(O)c(C(C)(C)C)c1", "outcome": "inactive"},
      {"smiles": "C=C1CC[C@H](O)C/C1=C/C=C1\\CCC[C@]2(C)[C@@H]([C@H](C)/C=C/[C@H](C)C(C)C)CC[C@@H]12", "AC50": "42.5 µM (active)"},
      {"smiles": "Nc1ccc(N)c2c1C(=O)c1ccccc1C2=O", "outcome": "inactive"},
      {"smiles": "COc1ccc(CCN2CCC(Nc3nc4ccccc4n3Cc3ccc(F)cc3)CC2)cc1", "AC50": "1.56 µM (active)"},
      {"smiles": "CCCCCCCCN1CCCC1=O", "outcome": "inactive"},
      {"smiles": "Cc1cc(=O)oc2cc(N(C)C)ccc12", "outcome": "inactive"},
      {"smiles": "BrCc1cccc(Oc2ccccc2)c1", "outcome": "inactive"},
      {"smiles": "CC(C)(C)CC(C)(C)c1ccc(OCCOCC[N+](C)(C)Cc2ccccc2)cc1", "outcome": "inactive"},
      {"smiles": "CC=Cc1ccc(OCC)c(O)c1", "outcome": "inactive"}
    ]}
  ]
}
